# Reference: PubChem BioAssay AID1159580 (chemical genetic matrix, 2015)
# About 2,000 (36%) of roughly 5,500 compounds were called active. Inconclusive results (about 18%) are left out. This is one part of the list. A number with no mark means an inactive call. No stated cut-off is given here; in the data, active means normalized growth mostly below about 0.91 (no sharp cut-off); inconclusive means no clear call, values can overlap the other calls; inactive means mostly above about 0.92.
# Assay: chemical genetic growth profiling, strain panel (AID 1159580);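 further: tested at 20 µM; growth read once vehicle control cultures reached saturation at 30 °C; 1 = growth at the plate median or of vehicle wells; lower values mean less growth of the strain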
# Settings: S. cerevisiae deletion strains, growth OD
structure (smiles),measurement,setting,value
CC(=O)O[C@@H]1C[C@@]2(C)[C@H](c3ccoc3)C[C@H]3O[C@]32[C@]2(C)C(=O)C(O)=C3C(C)(C)C(=O)C=C[C@]3(C)C12 (stereo partly drawn),normalized growth,"locus YJL187C, strain SWE1 (second series), active compounds read low",0.958
same,normalized growth,"locus YJL187C, strain SWE1, active compounds read low",0.953
same,normalized growth,"locus YJR043C, strain POL32, active compounds read low",0.97
same,normalized growth,"locus YJR066W, strain TOR1, active compounds read low",0.888
same,normalized growth,"locus YKL009W, strain mrt4, active compounds read low",0.94
same,normalized growth,"locus YKL068W, active compounds read low",0.962
same,normalized growth,"locus YKL085W, strain MDH1 (second series), active compounds read low",0.993
same,normalized growth,"locus YKL085W, strain MDH1, active compounds read low",0.993
same,normalized growth,"locus YKL160W, strain elf1, active compounds read low",0.969
same,normalized growth,"locus YKR001C, strain vps1, active compounds read low",0.812 (active)
same,normalized growth,"locus YKR026C, strain gcn3, active compounds read low",0.965
same,normalized growth,"locus YKR091W, strain srl3, active compounds read low",0.971
same,normalized growth,"locus YLL001W, strain dnm1, active compounds read low",0.979
same,normalized growth,"locus YLL026W, active compounds read low",0.96
same,normalized growth,"locus YLL041C, strain sdh2, active compounds read low",0.976
same,normalized growth,"locus YLR027C, strain aat2, active compounds read low",0.942
same,normalized growth,"locus YLR039C, strain RIC1, active compounds read low",0.513 (active)
same,normalized growth,"locus YLR058C, strain SHM2, active compounds read low",0.936
same,normalized growth,"locus YLR102C, strain apc9, active compounds read low",0.958
same,normalized growth,"locus YLR113W, strain HOG1, active compounds read low",0.911
same,normalized growth,"locus YLR221C, strain rsa3, active compounds read low",0.863 (active)
same,normalized growth,"locus YLR258W, strain gsy2, active compounds read low",0.948
same,normalized growth,"locus YLR262C, strain YPT6 (second series), active compounds read low",0.669 (active)
same,normalized growth,"locus YLR262C, strain YPT6, active compounds read low",0.483 (active)
same,normalized growth,"locus YLR268W, strain sec22, active compounds read low",0.832 (active)
same,normalized growth,"locus YLR320W, strain mms22, active compounds read low",0.816 (active)
same,normalized growth,"locus YLR342W, strain FKS1, active compounds read low",0.921
same,normalized growth,"locus YLR357W, strain rsc2, active compounds read low",1.03
same,normalized growth,"locus YLR370C, strain arc18, active compounds read low",0.927
same,normalized growth,"locus YLR371W, strain rom2, active compounds read low",0.731 (active)
same,normalized growth,"locus YLR384C, strain iki3, active compounds read low",0.956
same,normalized growth,"locus YLR418C, strain cdc73, active compounds read low",0.35 (active)
same,normalized growth,"locus YML016C, strain PPZ1, active compounds read low",0.946
same,normalized growth,"locus YML032C, strain rad52, active compounds read low",0.853 (active)
same,normalized growth,"locus YML120C, strain ndi1, active compounds read low",0.961
same,normalized growth,"locus YML124C, strain tub3, active compounds read low",0.963
same,normalized growth,"locus YMR058W, strain fet3, active compounds read low",0.937
same,normalized growth,"locus YMR078C, strain ctf18, active compounds read low",0.925
same,normalized growth,"locus YMR125W, strain sto1, active compounds read low",0.957
same,normalized growth,"locus YMR129W, active compounds read low",0.977
same,normalized growth,"locus YMR205C, strain PFK2, active compounds read low",0.886
same,normalized growth,"locus YMR223W, strain ubp8, active compounds read low",0.922
same,normalized growth,"locus YMR231W, strain pep5, active compounds read low",0.927 (active)
same,normalized growth,"locus YMR307W, strain GAS1, active compounds read low",0.61
same,normalized growth,"locus YNL067W, strain RPL9B, active compounds read low",0.985
same,normalized growth,"locus YNL071W, strain lat1, active compounds read low",0.736 (active)
same,normalized growth,"locus YNL128W, strain TEP1, active compounds read low",0.914
same,normalized growth,"locus YNL183C, strain NPR1, active compounds read low",0.909
same,normalized growth,"locus YNL209W, strain ssb2, active compounds read low",0.974
same,normalized growth,"locus YNL233W, strain BNI4, active compounds read low",0.935
same,normalized growth,"locus YNL248C, strain rpa49, active compounds read low",0.952
same,normalized growth,"locus YNL250W, strain rad50, active compounds read low",1.02
same,normalized growth,"locus YNL271C, strain bni1, active compounds read low",0.945
same,normalized growth,"locus YNL298W, strain CLA4, active compounds read low",0.953
same,normalized growth,"locus YNL307C, strain MCK1, active compounds read low",0.571 (active)
same,normalized growth,"locus YNL322C, strain KRE1 (second series), active compounds read low",0.956
same,normalized growth,"locus YNR049C, strain mso1, active compounds read low",0.959
same,normalized growth,"locus YNR052C, strain pop2, active compounds read low",0.882 (active)
same,normalized growth,"locus YOL006C, strain TOP1, active compounds read low",0.771
same,normalized growth,"locus YOL012C, strain htz1",0.819
same,normalized growth,"locus YOL147C, strain pex11, active compounds read low",0.818 (active)
same,normalized growth,"locus YOR001W, strain rrp6, active compounds read low",0.92
same,normalized growth,"locus YOR061W, strain CKA2, active compounds read low",0.923
same,normalized growth,"locus YOR069W, strain VPS5, active compounds read low",0.969
same,normalized growth,"locus YOR070C, strain gyp1, active compounds read low",0.949
same,normalized growth,"locus YOR080W, strain dia2, active compounds read low",0.965
same,normalized growth,"locus YOR083W, strain WHI5, active compounds read low",0.976
same,normalized growth,"locus YOR106W, strain vam3, active compounds read low",0.942
same,normalized growth,"locus YOR136W, strain idh2, active compounds read low",0.941
same,normalized growth,"locus YOR144C, strain elg1, active compounds read low",0.864 (active)
same,normalized growth,"locus YOR184W, strain ser1, active compounds read low",0.744 (active)
same,normalized growth,"locus YOR231W, strain MKK1, active compounds read low",0.918
same,normalized growth,"locus YOR265W, strain rbl2, active compounds read low",0.963
same,normalized growth,"locus YOR270C, strain vph1, active compounds read low",0.776 (active)
same,normalized growth,"locus YOR290C, strain snf2, active compounds read low",0.929
same,normalized growth,"locus YOR316C, strain cot1, active compounds read low",0.962
same,normalized growth,"locus YPL051W, strain arl3, active compounds read low",0.895 (active)
same,normalized growth,"locus YPL055C, strain LGE1, active compounds read low",0.803
same,normalized growth,"locus YPL078C, strain atp4, active compounds read low",0.973
same,normalized growth,"locus YPL106C, strain sse1, active compounds read low",0.974
same,normalized growth,"locus YPL240C, strain hsp82, active compounds read low",0.956
same,normalized growth,"locus YPL241C, strain CIN2, active compounds read low",0.966
same,normalized growth,"locus YPL256C, strain CLN2, active compounds read low",0.91
same,normalized growth,"locus YPR119W, strain clb2, active compounds read low",0.959
same,normalized growth,"locus YPR141C, strain kar3, active compounds read low",0.957
same,normalized growth,"locus YPR163C, strain tif3, active compounds read low",0.757 (active)
same,normalized growth,"locus YPR167C, strain met16, active compounds read low",0.945
same,normalized growth,"strain wtn01, active compounds read low",0.864 (active)
